From PubChem BioAssay AID504602 (National Center for Advancing Translational Sciences (NCATS), 2011)
Records with an inconclusive call do not appear. Calls of active or inactive are those of the source. The call rests on the fitted dose curve; in most records, active means well fitted curve in the direction sought with a large enough effect; inconclusive means small, poorly fitted or top-dose-only effect, or effect the other way, or another doubt; inactive means no such curve, though single readings can be large or run the other way.

Test: Quantitative high throughput screen to test cell viability of anti-malarial compounds targeting the delayed death phenotype
Description: The biochemical processes that make this organelle essential for erythrocytic stage parasites are not well understood. However, antibiotics, such as azithromycin and tetracycline, which target the apicoplast translational machinery, have a potent antimalarial effect. […] We have developed a cell-based assay that measures parasite growth based on the expression of an integrated copy of a firefly luciferase reporter. To detect small molecules that cause this 'delayed death' phenotype, erythrocytes infected with the luciferase-expressing parasites were incubated with compounds for either one or two generations, corresponding to 48 and 96 hours, respectively. Compounds that inhibit parasite growth in the second generation, but not the first, should be enriched in antimalarials that target the apicoplast. Growth inhibition is detected by a decrease in luciferase activity. The goal of this counterscreen is to measure the cytoxoxicity (against HepG2 cell line) of a set of anti-malarial compounds that target the delayed death pheonotype as identified by the qHTS assay that inhibit the development of the apicoplast in the malarial parasite Plasmodium falciparum. NIH Molecular Libraries Probe Production Network [MLPCN] […]
Cells were plated at a density of 2000 cells/well/5uL in 1536 well white tissue culture plate with culture medium. […] Luminescence was measured using ViewLux (1 second, slow, 2X).

Question: Which outcome does the source give for `C[C@@H]1CN([C@@H](C)CO)C(=O)c2cc(NC(=O)Nc3ccccc3)ccc2O[C@@H](C)CCCCO[C@H]1CN(C)C(=O)Oc1ccccc1` here?
Answer: Its outcome is “inactive”.
